Holding throughout (assay): qHTS profiling for inhibitors of Plasmodium falciparum proliferation (AID 504749); also: nearly all actives have a fitted effect of over 60% in size
What all share (conditions): P. falciparum in erythrocytes, SYBR Green DNA, 72 h; series mostly up to 28.7 µM
In general terms: In qHTS, concentration-response curves come from the screen itself.

In one assay the test system is CP260. The method, boiled down:
(§1)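 Quantitative HTS: compounds pinned into medium, infected erythrocytes added (0.3% parasitemia, 2.5% hematocrit), 72 h culture at 37 C under 5% CO2. Saponin/Triton lysis with SYBR Green I, overnight RT, then fluorescence read.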

Another assay relates to CP262. The method, boiled down:
as §1

A further assay relates to CP265. The gist of the method:
as §1

The test system of another assay is CP266. The gist of the method:
as §1

In a further assay the test system is CP268. The method, boiled down: as §1
The next assay relates to CP269. The gist of the method:
as §1

A further assay deals with CP286. The method, boiled down: as §1
The next assay concerns CP291. The gist of the method: as §1
The test system of the next assay is CP297. The gist of the method: as §1
A further assay concerns CP305. The method, boiled down: as §1
In another assay the test system is CP315. The method, boiled down:
as §1

The next assay concerns CP325. The method, boiled down: as §1
For another assay, the system named is CP329. The method, boiled down: as §1
The subject of the next assay is CP335. The method, boiled down:
as §1

The test system of another assay is DFO2036. The method, boiled down: as §1
The test system of another assay is DIV14. The method, boiled down: as §1
The test system of another assay is DIV30. The gist of the method: as §1
Another assay has as its system Dd2. The method, boiled down:
as §1

The next assay deals with ECU. The gist of the method:
as §1

A further assay concerns DIV17. The gist of the method: as §1

Inconclusive results are not listed. Calls of active or inactive are those of the source. Calls follow the shape of the dose curve; as a rule, active = well fitted inhibition curve with a large enough effect; inconclusive = small, poorly fitted or top-dose-only effect; inactive = flat fitted curve, though single readings scatter.
Potency is read from the fitted curve at half-maximal effect.

Turning to `COC1=C(OC)C(=O)C(CCCCCCCCCCO)=C(C)C1=O`, the Potency entry in the assay with CP260, with CP262, with CP265, in the assay with CP266, with CP268 and in the assay with CP269 was “inactive” throughout. Besides, the Potency result in the assay on CP286, in the assay on CP291, with CP297, in the assay with CP305, in the assay with CP315 and in the assay on CP325 was “inactive” in each case. The Potency entry with CP329, in the assay on CP335, in the assay with DFO2036, in the assay with DIV14, with DIV30 and in the assay with Dd2 was “inactive” in each case. In addition, the Potency result in the assay with ECU was “inactive”.
As to `O=C1c2ccccc2-c2n[nH]c3cccc1c23`, the Potency entry in the assay with CP260, in the assay on CP262, with CP265, in the assay with CP266, in the assay on CP268 and in the assay on CP269 was “inactive” each time. Further, the Potency entry in the assay with CP286, with CP291, in the assay on CP297, with CP305, in the assay with CP315 and in the assay on CP325 was “inactive” throughout. Also, the Potency result with CP329, in the assay with DFO2036, with DIV14, with DIV17, with DIV30 and with Dd2 was “inactive” each time. Besides, the Potency entry with ECU is “inactive”.
For the compound `CNC[C@H](O)c1ccc(O)c(O)c1`, the Potency result in the assay on CP260, with CP262, with CP265, with CP266, with CP268 and with CP269 was “inactive” each time. Moreover, the Potency entry in the assay on CP286, in the assay with CP291, in the assay on CP297, with CP305, in the assay on CP315 and in the assay on CP325 was “inactive” each time. The Potency entry in the assay with CP329, in the assay with DFO2036, in the assay on DIV14, with DIV17, in the assay on DIV30 and with Dd2 was “inactive” in each case. In addition, the Potency entry with ECU was “inactive”.
Consider `COc1cc(OC)c(C(=O)CCCN2CCCC2)c(OC)c1`, for which the Potency result with CP260, in the assay with CP262, in the assay on CP265, in the assay with CP266, with CP268 and with CP269 was “inactive” in each case. Moreover, the Potency entry in the assay with CP286, in the assay with CP291, with CP297, in the assay with CP305, in the assay with CP315 and with CP325 was “inactive” each time. The Potency entry in the assay with CP329, in the assay with CP335, in the assay with DFO2036, with DIV14, in the assay on DIV30 and with Dd2 was “inactive” throughout. In addition, the Potency entry with ECU was “inactive”.
Regarding `Cc1cccc(C)c1OCC(=O)N[C@@H](Cc1ccccc1)[C@@H](O)C[C@H](Cc1ccccc1)NC(=O)[C@H](C(C)C)N1CCCNC1=O`, the Potency with CP260 was 3.98 µM (active); with CP262, 9.53 µM (active); in the assay on CP265 it was 5.01 µM (active); with CP268, 9.53 µM (active); with CP269, 6.75 µM (active); in the assay on CP286, 7.08 µM (active). In addition, the Potency in the assay on CP291 was 13.5 µM (active); in the assay on CP297 it was 4.26 µM (active); in the assay with CP305 it was 13.5 µM (active); in the assay on CP315, 6.75 µM (active); in the assay on CP325, 13.5 µM (active); in the assay on CP329 it was 12 µM (active). The Potency with CP335 is 4.78 µM (active); in the assay on DFO2036, 3.98 µM (active); with DIV14 it was 1.9 µM (active); with DIV17, 1.9 µM (active); in the assay on DIV30, 1.9 µM (active); with Dd2 it was 10 µM (active). Moreover, the Potency with ECU was 1 µM (active).
On to `CN(C)C(=O)COC(=O)Cc1ccc(OC(=O)c2ccc(N=C(N)N)cc2)cc1`, for which the Potency result in the assay on CP260, in the assay with CP262, with CP265, with CP266, in the assay on CP268 and with CP269 was “inactive” throughout. The Potency result in the assay on CP286, in the assay with CP291, in the assay on CP297, with CP305, with CP315 and in the assay on CP325 was “inactive” in each case. Further, the Potency result in the assay with CP329, with CP335, in the assay on DFO2036, in the assay on DIV14, in the assay on DIV17 and in the assay with DIV30 was “inactive” throughout. The Potency entry in the assay on ECU was “inactive”.
With `O=C(NCCO[N+](=O)[O-])c1cccnc1`, the Potency result in the assay on CP260, in the assay on CP262, with CP265, with CP268, in the assay on CP269 and in the assay with CP286 was “inactive” throughout. Moreover, the Potency entry with CP291, in the assay on CP297, with CP305, in the assay on CP315, with CP325 and in the assay on CP329 was “inactive” each time. Further, the Potency result with CP335, in the assay on DFO2036, with DIV14, in the assay on DIV17, in the assay on DIV30 and in the assay on Dd2 was “inactive” throughout. In addition, in the assay on ECU, the Potency entry was “inactive”.
As for `Nc1ccn([C@@H]2O[C@H](CO)[C@@H](O)C2O)c(=O)n1` (some centres undefined), the Potency result with CP260, in the assay on CP262, in the assay with CP265, in the assay on CP266, in the assay on CP268 and in the assay on CP269 was “inactive” throughout. In addition, the Potency result with CP286, in the assay on CP291, with CP297, in the assay with CP305, in the assay on CP315 and in the assay with CP325 was “inactive” throughout. The Potency entry in the assay on CP329, in the assay with CP335, in the assay with DFO2036, in the assay on DIV14, in the assay on DIV17 and in the assay with Dd2 was “inactive” throughout. Further, the Potency entry in the assay on ECU was “inactive”.
Take `Clc1ccc(C(Cn2ccnc2)OCc2ccsc2Cl)c(Cl)c1` (centres undefined): the Potency in the assay on CP260 was 11.2 µM (active); in the assay with CP262, 13.5 µM (active); with CP265, 7.94 µM (active); in the assay with CP268, 12 µM (active); with CP269, 6.75 µM (active); in the assay with CP286, 7.08 µM (active). Also, the Potency is 12 µM (active) in the assay on CP291; 3.79 µM (active) in the assay with CP297; 12 µM (active) in the assay on CP305; 15.1 µM (active) with CP315; 12 µM (active) in the assay with CP325; 13.5 µM (active) in the assay with CP329. Moreover, the Potency in the assay on CP335 is 4.78 µM (active); in the assay with DFO2036 it was 3.16 µM (active); in the assay with DIV14, 1.9 µM (active); in the assay on DIV17, 1.69 µM (active); in the assay with DIV30, 4.78 µM (active); in the assay on Dd2, 3.16 µM (active). In the assay on ECU, the Potency was 1.41 µM (active).
For the compound `Cc1c(OCC(F)(F)F)ccnc1CS(=O)c1nc2ccccc2[nH]1` (centres undefined), the Potency entry in the assay with CP260, with CP262, in the assay on CP265, in the assay with CP266, in the assay with CP268 and with CP269 was “inactive” each time. Besides, the Potency entry with CP286, with CP291, in the assay with CP297, with CP305, in the assay on CP315 and in the assay with CP325 was “inactive” in each case. The Potency result with CP329, with CP335, in the assay with DFO2036, with DIV17, in the assay with DIV30 and in the assay with Dd2 was “inactive” each time. Also, in the assay with ECU, the Potency result is “inactive”.
`CCCc1cc(=O)[nH]c(=S)[nH]1`: the Potency entry with CP260, in the assay on CP262, in the assay with CP265, with CP266, in the assay with CP268 and in the assay with CP269 was “inactive” each time. Besides, the Potency entry with CP286, in the assay on CP291, in the assay on CP297, with CP305, with CP315 and with CP325 was “inactive” throughout. In addition, the Potency entry in the assay on CP329, with CP335, with DFO2036, with DIV14, in the assay on DIV17 and with DIV30 was “inactive” in each case. The Potency result with Dd2 and in the assay on ECU was “inactive” throughout.
`COc1ccc(C2(C#N)CCC(C(=O)O)CC2)cc1OC1CCCC1` (centres undefined): the Potency result in the assay on CP260, in the assay with CP262, in the assay with CP265, in the assay on CP268, with CP269 and in the assay on CP286 was “inactive” each time. The Potency result in the assay on CP291, in the assay with CP297, with CP305, with CP315, in the assay on CP325 and in the assay with CP329 was “inactive” each time. Further, the Potency entry in the assay with CP335, in the assay on DFO2036, in the assay with DIV14, in the assay on DIV17, in the assay with DIV30 and with Dd2 was “inactive” in each case. For the same compound, in the assay on ECU, the Potency entry is “inactive”.
Turning to `O=C1CCc2ccc(OCCCCN3CCN(c4cccc(Cl)c4Cl)CC3)cc2N1`, the Potency in the assay with CP260 is 11.2 µM (active). Moreover, the Potency entry with CP262, in the assay with CP265, in the assay on CP266, in the assay with CP268, with CP269 and in the assay on CP291 was “inactive” each time. Further, the Potency entry in the assay on CP297, in the assay on CP305, in the assay with CP315, in the assay with CP325, in the assay on CP329 and with DIV14 was “inactive” each time. Besides, the Potency entry in the assay with DIV17 and in the assay with DIV30 was “inactive” throughout.

The values above are taken from PubChem BioAssay (NCATS).
